Hits are enriched below; roughly 3.5% of the tested compounds scored in any of these assays.
FBW7 act = FBW7 E3 ligase activators, primary screen, biochemical, AlphaScreen, human. normalized activity (activation), % at 26.1 µM. 650,000 compounds, 0.13% hits. AlphaScreen FBW7–phospho-cyclin E peptide binding, activator screen; in the data active = normalized activity above about 1.9%;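 also: purified mutant Fbw7 with reduced substrate affinity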
GPR151 ag = activators of human GPR151, primary screen, cell-based, PathHunter beta-arrestin, luminescence; G-protein coupled receptor 151 (Homo sapiens), Q8TDV0; PathHunter beta-arrestin GPR151 cells; activation, % at 11.2 µM; 650,000 compounds, 1% hits; AID 1508602, 2020; in the data active = activation above about 4.9%;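 also: 0% = median of compound wells and 100% = cells with positive control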
MITF primary = MITF inhibitors, primary screen, biochemical, AlphaScreen, human. AlphaScreen MITF homodimerization, bead proximity signal. inhibition, % at 2.6 µM. 650,000 compounds, 0.91% hits. Microphthalmia-associated transcription factor (Homo sapiens), O75030. AID 1259374, 2018; in the data active = inhibition above about 50%;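 also: 0% = vehicle wells with protein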
TEAD-YAP inh = TEAD-YAP interaction inhibition, primary screen, TEAD-YAP interaction inhibitor project, luminescence, HEK-TIYL cells. AID 1259422, 2018. 640,000 compounds, 1.4% hits. TEAD-Gal4/YAP UAS-luciferase luminescence. inhibition, % at 9.12 µM; in the data active = inhibition above about 32%;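 also: 0% = median of test compound wells and 100% = reference inhibitor wells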
GPR151 confirm = GPR151 activators, triplicate retest, confirmation, cell-based, PathHunter beta-arrestin, luminescence; shares compounds with GPR151 ag; GPR151 PathHunter beta-arrestin cells, 90 min; % of EA-reagent control over plate median; activation, % at 11.2 µM; 6,700 tested, under 10 active; AID 1508609, 2020;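 active = mean percent activation across replicates above the confirmation screen cutoff of 4.91%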
GPR119 ag = GPR119 activators in beta-arrestin cells, counter-screen for GPR151 activator project, cell-based, PathHunter beta-arrestin, luminescence, triplicate; 90 min; 0 = compound-well median, 100 = enzyme-acceptor control; activation, % at 11.2 µM; shares compounds with GPR151 ag; 6,700 compounds, 0.3% hits;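 active = mean percent activation in the counterscreen above 29.09%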;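 also: counterscreen on off-target GPR119 to flag nonselective hits from the GPR151 activator screen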
The depositor's hits bear a star; · = not tested or not shown.

SMILES	FBW7 act	GPR151 ag	MITF primary	TEAD-YAP inh	GPR151 confirm	GPR119 ag
CCCN(CCC)CCCNC(=O)C(=O)Nc1ccc(I)cc1	0	11*	-1	3	0	0
COc1cccc(CN2CCNC(=O)C2CC(=O)NC2(c3ccccc3)CC2)c1 (stereo not given)	0	2	14	-11	·	·
CCOc1cc(/C=C2/C(=N)N3N=C(CC)SC3=NC2=O)cc(Cl)c1OCCOc1cc(C)ccc1C	0	8.4*	7	-9	0	-5
O=C1CCCN1CCn1cnc2c(Nc3ccc(N4CCOCC4)cc3)nc(Nc3ccc(-n4ccnc4)cc3)nc21	0	5.9*	-2	-3	0	-8
CC(O)c1nc2ccccc2n1CCOc1ccccc1F (stereo not given)	0	5.1*	-3	-6	1	3
Cc1nc(N2CCCCC2C)c2c(C)c(C(=O)O)sc2n1 (stereo not given)	0	-1	14	12	·	·
COc1ccc(CC2(CCC(=O)NCc3cnn(C)c3C)CCC(=O)N2)c(F)c1 (stereo not given)	0	5.1*	-7	-1	1	10
Cc1cc(OCCN2CCCC2)ccc1[N+](=O)[O-]	0	1	24	-5	·	·
Cc1ccc(NC(=O)CN(C)S(=O)(=O)c2ccc(Br)cc2)cc1Cl	0	9.5*	18	4	2	-3
COC(=O)c1ccc(OCc2cccc(F)c2)c(OC)c1	1	5.9*	7	-30	-1	-10
COc1ccc(-n2c(CNC(=O)Cc3cccs3)nnc2SC)cc1	0	-2	9	-1	·	·
O=C(CCC1CCN(C(=O)C2=CCCCC2)CC1)Nc1ccccc1	0	5.3*	-3	1	0	-5
CC(=O)c1ccc(C(=O)Nc2ccccc2-c2nc3ccccc3[nH]2)cc1	0	1	-12	-1	·	·
C=CCn1c(=O)c2c(nc3n2CCCN3c2ccc(CC)cc2)n(C)c1=O	0	7.4*	3	16	0	-4
COCCN1C(=O)/C(=C\c2cc(C)n(-c3ccc(Cl)cc3)c2C)C(C(=O)OC)=C1C	0	-1	15	-6	·	·
CC(=O)c1ccc(OC(=O)c2cccc(Br)c2)cc1	0	17*	23	-19	2	4
O=C(c1ccc(CS(=O)(=O)Cc2ccc(F)cc2)o1)N1CCCCC1	0	5.3*	7	-3	0	-8
NC(=O)CCC(NC(N)=O)C(=O)O (stereo not given)	0	0	16	7	·	·
O=C(CN(c1ccccc1Cl)S(=O)(=O)c1ccccc1)NC1CC1	0	5.9*	-2	-4	0	-5
COc1ccc(OC)c(CN2CCN(S(=O)(=O)c3ccccc3[N+](=O)[O-])CC2)c1	0	0	37	-13	·	·
O=C(O)c1ccc(NC(=O)c2cccc(S(=O)(=O)Nc3cccc(F)c3)c2)cc1	0	8.7*	-3	0	0	4
COCCCNc1nc2c(S(=O)(=O)c3ccccc3)nnn2c2ccsc12	0	6.5*	-3	-7	1	9
CC(=O)N1CCN(C(=O)c2ccc(Cn3ccnc3)cc2)CC1	0	1	10	7	·	·
O=C1C(CO)NC(=S)N1c1ccccc1 (stereo not given)	0	-1	-3	-1	·	·
COc1ccc(NC(=S)Nc2cccc([N+](=O)[O-])c2)cc1	0	-1	16	-1	·	·
Cc1ccc(C)c(NC(=O)C(C)N2Cc3ccccc3C2=O)c1 (stereo not given)	0	0	-10	-5	·	·
CC(C)c1ccc(NC(=O)c2ccc(F)c(S(=O)(=O)NC3CCCCCC3)c2)cc1	0	1	-3	11	·	·
O=C(CCC(=O)Nc1ccc(Br)cc1)N/N=C/c1cccs1	0	6.0*	-2	-6	0	-18
COc1ccc(-c2ccc(NC(=O)c3ccc(F)c(F)c3)cc2)nn1	0	0	19	-8	·	·
O=C(c1cccc(F)c1F)N1CCCCC1	0	1	-9	-3	·	·
